Test results taken from PubChem BioAssay (NCATS).
“And” between values parts separate entries of the source, which are not always exact repeats. Equal entries are not always repeated. Results filed as inconclusive are left out. A call without a number means that no potency is given here. Values without a mark were called inactive. The source made the active and inactive calls. Calls come from the whole dose curve; as a rule, active = well fitted curve in the direction sought with a large enough effect; inconclusive = small, poorly fitted or top-dose-only effect, or another doubt; inactive = no such curve, though single readings can be large; an effect the other way counts as inactive or inconclusive.

Legend:
[1] = target: Cytochrome P450 3A7 (Homo sapiens) (UniProt P24462); assay: Cytochrome P450 family 3 subfamily A member 7 (CYP3A7) small molecule antagonists: luciferase biochemical qHTS assay (AID 1963596); note: nearly all actives have a fitted effect of over 40% in size
Chain of Cytochrome P450 3A7 (Homo sapiens) (P24462 whole entry, looked up): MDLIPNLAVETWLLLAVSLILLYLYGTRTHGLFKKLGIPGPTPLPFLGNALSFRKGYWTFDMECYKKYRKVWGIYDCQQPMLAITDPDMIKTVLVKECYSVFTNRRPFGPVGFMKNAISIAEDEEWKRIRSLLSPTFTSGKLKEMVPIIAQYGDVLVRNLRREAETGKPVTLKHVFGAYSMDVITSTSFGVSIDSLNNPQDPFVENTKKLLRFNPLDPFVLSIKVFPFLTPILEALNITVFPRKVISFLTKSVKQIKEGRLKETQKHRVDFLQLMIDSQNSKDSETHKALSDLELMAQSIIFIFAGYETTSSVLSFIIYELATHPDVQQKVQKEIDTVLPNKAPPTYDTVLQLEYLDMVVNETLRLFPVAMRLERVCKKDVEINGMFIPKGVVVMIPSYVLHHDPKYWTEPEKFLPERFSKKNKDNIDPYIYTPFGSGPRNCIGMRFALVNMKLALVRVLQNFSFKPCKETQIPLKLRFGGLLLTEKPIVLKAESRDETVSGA
Procedure, shortened: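 Luminescence read-out (relative luminescence units) after 20 min with detection reagent, which stops the reaction. Enzyme, proluciferin substrate and compound preincubated 10 min, RT; NADPH regeneration system then started 1 h reaction. Ketoconazole as positive control.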

[2] = Viability qHTS for spleen associated tyrosine kinase inhibitor (SYKi) naive MV4-11 cells (AID 1963823); note: nearly all actives have a fitted effect of over 40% in size; note: potency is the fitted concentration of half-maximal effect
Procedure, shortened: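 Cells: MV4-11, SYK inhibitor naive, 500 per well. Treatment: library compounds, 72 hr, 37 C, 5% CO2. Read-out: CellTiter-Glo luminescence after 10 min RT.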

[3] = Viability qHTS for spleen associated tyrosine kinase inhibitor (SYKi) drug resistant MV4-11 cells (AID 1963824); note: nearly all actives have a fitted effect of over 35% in size; note: potency is the fitted concentration of half-maximal effect
Procedure, shortened: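 SYK-inhibitor-resistant MV4-11 AML cells were seeded at 500 per well onto compound and cultured 72 hours (37 °C, 5% CO2). CellTiter-Glo was then added, and after 10 min at room temperature, luminescence gave viability.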

[4] = Quantitative highthroughput screen to assess conditional lethalithy of NOMO1 cells grown in RPMI1640 with untreated serum (RPMI+s) (AID 1963876); note: nearly all actives have a fitted effect of over 35% in size; note: potency is the fitted concentration of half-maximal effect
Procedure, shortened: (§1)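 Each medium arm—HPLM with 10% dialyzed FBS, or RPMI1640 with 5 mM glucose and 10% untreated or dialyzed FBS—was screened against an 11-point, 3-fold compound titration for 48 h at 37 °C, with CellTiter-Glo luminescence as endpoint.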

[5] = Quantitative highthroughput screen to assess conditional lethalithy of NOMO1 cells grown in RPMI1640 with dialyzed fetal bovine serum (RPMI+ds) (AID 1963877); note: nearly all actives have a fitted effect of over 30% in size; note: potency is the fitted concentration of half-maximal effect; for Viability: series mostly up to about 46 µM
Procedure, shortened: as §1

[6] = Quantitative highthroughput screen to assess conditional lethalithy of NOMO1 cells grown in Human Plasma-Like Medium with dialyzed fetal bovine serum (HPLM+ds) (AID 1963878); note: nearly all actives have a fitted effect of over 35% in size; note: potency is the fitted concentration of half-maximal effect
Procedure, shortened: as §1

[7] = Quantitative highthroughput screen to assess conditional lethalithy of P12 Ichikawa cells grown in Human Plasma-Like Medium with dialyzed fetal bovine serum (HPLM+ds) (AID 1963879); details: Potency: viability; note: nearly all actives have a fitted effect of over 35% in size; note: potency is the fitted concentration of half-maximal effect; for Viability: series mostly up to about 46 µM
Procedure, shortened: as §1

[8] = Quantitative highthroughput screen to assess conditional lethalithy of P12 Ichikawa cells grown in RPMI1640 with dialyzed fetal bovine serum (RPMI+ds) (AID 1963880); details: Potency: P12-Ichikawa viability; note: nearly all actives have a fitted effect of over 35% in size; note: potency is the fitted concentration of half-maximal effect
Procedure, shortened: as §1

[9] = Quantitative highthroughput screen to assess conditional lethalithy of P12 Ichikawa cells grown in RPMI1640 with untreated serum (RPMI+s) (AID 1963881); details: Potency: viability; note: nearly all actives have a fitted effect of over 35% in size; note: potency is the fitted concentration of half-maximal effect; for Viability: series mostly up to about 46 µM
Procedure, shortened: as §1

[10] = Quantitative highthroughput screen to assess conditional lethalithy of SEM cells grown in Human Plasma-Like Medium with dialyzed fetal bovine serum (HPLM+ds) (AID 1963882); note: nearly all actives have a fitted effect of over 35% in size; note: potency is the fitted concentration of half-maximal effect; for Viability: series mostly up to about 46 µM
Procedure, shortened: as §1

[11] = Quantitative highthroughput screen to assess conditional lethalithy of SEM cells grown in RPMI1640 with unreated serum (RPMI+s) (AID 1963883); note: nearly all actives have a fitted effect of over 35% in size; note: potency is the fitted concentration of half-maximal effect
Procedure, shortened: as §1

[12] = Quantitative highthroughput screen to assess conditional lethalithy of SEM cells grown in RPMI1640 with dialyzed fetal bovine serum (RPMI+ds) (AID 1963884)
Procedure, shortened: as §1

[13] = Cellular viability qHTS for adrenocortical cancer (ACC) cell line SW-13 (AID 1963989); details: SW-13 ACC cells viability, CellTiter-Glo, 48 h; activity (max response): stronger effect = lower value;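 note: cells grown in serum-free medium with ITS supplement; nearly all actives have a fitted effect of over 65% in size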
Procedure, shortened: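 Compound titrations (up to 46 uM final, in DMSO) were applied to SW-13 cells for 48 h at 37C/5% CO2. Reading used CellTiter-Glo after 20 min at room temperature; fitted curves yielded IC50 and efficacy.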

[14] = Cellular viability qHTS for adrenocortical cancer (ACC) cell line NCI-H295R (AID 1963990); note: nearly all actives have a fitted effect of over 60% in size
Procedure, shortened: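 Readout: CellTiter-Glo luminescence, 20 min RT. Exposure: 48 h, 37C/5% CO2. Cells: NCI-H295R, ITS-DMEM serum-free. Range: up to 46 uM. Analysis: 4PL fit, IC50 plus efficacy.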

SMILES | Potency [1] | Potency [2] | Potency [3] | Potency [4] | Potency [5] | Potency [6] | Potency [7] | Potency [8] | Potency [9] | Potency [10] | Potency [11] | Potency [12] | activity (max response) [13] | Potency [14]
NC(=O)c1cccc2cn(-c3ccc([C@@H]4CCCNC4)cc3)nc12 | inactive | 9.2 µM (active) and 14.8 µM (active) | 10.3 µM (active) and 16.6 µM (active) | inactive | inactive |  |  |  |  |  |  |  |  | 
N[C@@H]1CONC1=O | inactive | inactive | inactive | inactive | inactive | inactive | inactive | inactive | inactive | inactive | inactive | inactive | 0.98% and -6.89% | inactive
CC(C)Cn1cnc2c(N)nc3ccccc3c21 | inactive | inactive | inactive | inactive | inactive | inactive | inactive | inactive | inactive | inactive | inactive | inactive | 0.433% and -11.1% | inactive
CN(C)c1cc(NC(=O)CNC(C)(C)C)c(O)c2c1C[C@@H]1C[C@H]3[C@H](N(C)C)C(=O)C(C(N)=O)=C(O)[C@@]3(O)C(=O)C1=C2O | inactive | inactive | inactive | inactive | inactive | inactive | inactive | inactive | inactive | inactive | inactive | inactive |  | 
N=c1nc(N2CCCCC2)cc(N)n1O | inactive | inactive | inactive | inactive | inactive | inactive | inactive | inactive | inactive |  |  |  | 5.33% | inactive
Cc1cn([C@H]2C=C[C@@H](CO)O2)c(=O)[nH]c1=O | inactive | inactive | inactive | inactive | inactive | inactive | inactive | inactive | inactive | inactive | inactive |  | 4.28% | inactive
CC(C)(Sc1cc(C(C)(C)C)c(O)c(C(C)(C)C)c1)Sc1cc(C(C)(C)C)c(O)c(C(C)(C)C)c1 | inactive | inactive | inactive | inactive | inactive | inactive | inactive | inactive | inactive | inactive | inactive | inactive | 7.94% and -9.47% | inactive
COc1ncnc(NS(=O)(=O)c2ccc(N)cc2)c1OC | inactive | inactive | inactive | 4690 nM (active) | 7430 nM (active) | 2350 nM (active) | 1180 nM (active) | 1180 nM (active) | 1660 nM (active) | 1870 nM (active) | 935 nM (active) |  | -3.79% and 4.29% | inactive
C[C@@H](c1ncncc1F)[C@](O)(Cn1cncn1)c1ccc(F)cc1F | inactive | inactive | inactive | inactive | inactive | inactive | inactive | inactive | inactive | inactive |  |  | -12.4% | inactive
NS(=O)(=O)c1cc2c(cc1Cl)NCNS2(=O)=O | inactive | inactive | inactive | inactive | inactive | inactive | inactive | inactive | inactive | inactive | inactive | inactive |  | inactive
Nc1nc(N)nc(-c2cc(Cl)ccc2Cl)n1 | inactive | inactive | inactive | inactive | inactive | inactive | inactive | inactive | inactive |  |  | inactive | 2.1% and -6.28% | inactive
NCCCCCC(=O)O | inactive | inactive | inactive | inactive | inactive | inactive | inactive | inactive | inactive |  |  |  | 12.2% and -16.4% | inactive
Nc1nnc(-c2cccc(Cl)c2Cl)c(N)n1 | inactive | inactive | inactive | inactive | inactive | inactive | inactive | inactive | inactive | inactive | inactive | inactive | 1.68% and 0.0596% | inactive
